# FEN1 inh: blocks human flap endonuclease 1; P39748; Recombinant FEN1 flap cleavage, fluorescence, 15 min; Potency, µM (highest dose often 114 µM), for the others: at the top dose activity change, negative = inhibition, usual class: inhibitors; actives 0.35% (n = 390,000); further: potency means the concentration at half of the fitted maximal effect; on the % scale 0 is the no-effect control and ±100 the full control effect; nearly all actives have a fitted effect of over 65% in size
#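 FEN1 at 10 nM preincubated with compounds 15 min at room temperature, then flap DNA substrate added at 50 nM final. Signal read at 0 and 15 min; concentration-response fitted with four-parameter Hill equation.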
# WRN helicase inh: inhibitors of human WRN helicase. actives 0.46% (n = 360,000). Potency, µM (highest dose often 114 µM), for the others: at the top dose activity change, negative = inhibition, usual class: inhibitors. WRN helicase unwinding, fluorescent forked duplex, kinetic. AID 651768; further: potency means the concentration at half of the fitted maximal effect; on the % scale 0 is the no-effect control and ±100 the full control effect; nearly all actives have a fitted effect of over 55% in size
#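 Enzyme (20 nM final) and test compound sit together 15 min at room temperature before substrate addition. Substrate is a single-forked duplex oligonucleotide (100 nM) labelled with fluorophore and quencher, with 2 mM ATP; helicase unwinding raises red fluorescence, read kinetically.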
# Pol kappa inh: inhibitors of human DNA polymerase kappa | Q9UBT6 | purified Pol kappa, fluorescent DNA synthesis assay, 10 min | Potency, µM (highest dose often 107 µM), inactives show at the highest dose activity, negative = inhibition, hits mostly inhibitors | actives 0.53% (n = 400,000) | AID 588579; further: potency means the concentration at half of the fitted maximal effect; on the % scale 0 is the no-effect control and ±100 the full control effect
#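 Enzyme at 10 nM met test compounds for 15 min at room temperature. Substrate addition (50 nM final) began the reaction, which was monitored by fluorescence at 0 and 10 min.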
# Pol iota inh: DNA polymerase iota (human) inhibition | Potency, µM (series often up to 115 µM), inactives show at the top dose activity, negative = inhibition, usual class: inhibitors | actives 1% (n = 390,000) | Q9UNA4 | AID 588590 | Pol iota fluorescent replication assay, 10 min; further: potency means the concentration at half of the fitted maximal effect
# Target sequence (Q9UNA4 whole entry, looked up): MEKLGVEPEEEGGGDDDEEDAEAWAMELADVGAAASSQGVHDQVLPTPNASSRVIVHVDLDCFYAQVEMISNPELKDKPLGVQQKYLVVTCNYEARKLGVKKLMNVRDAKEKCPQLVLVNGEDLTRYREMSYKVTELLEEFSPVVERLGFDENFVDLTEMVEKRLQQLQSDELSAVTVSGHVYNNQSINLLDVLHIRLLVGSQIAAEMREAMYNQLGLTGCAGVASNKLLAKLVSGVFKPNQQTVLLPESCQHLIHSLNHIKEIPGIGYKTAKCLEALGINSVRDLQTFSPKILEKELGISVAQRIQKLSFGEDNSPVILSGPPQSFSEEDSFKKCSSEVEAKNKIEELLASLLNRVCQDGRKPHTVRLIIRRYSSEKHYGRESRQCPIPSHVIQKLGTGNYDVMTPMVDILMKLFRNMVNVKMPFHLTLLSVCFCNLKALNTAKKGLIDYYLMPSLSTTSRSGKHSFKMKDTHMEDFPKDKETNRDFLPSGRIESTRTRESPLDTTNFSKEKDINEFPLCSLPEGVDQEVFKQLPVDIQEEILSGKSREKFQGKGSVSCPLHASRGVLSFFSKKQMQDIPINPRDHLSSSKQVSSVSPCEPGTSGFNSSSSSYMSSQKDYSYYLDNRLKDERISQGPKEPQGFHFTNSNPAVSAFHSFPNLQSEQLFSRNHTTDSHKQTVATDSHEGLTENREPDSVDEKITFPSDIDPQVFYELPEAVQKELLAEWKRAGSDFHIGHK
#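 Pol iota at 10 nM preincubated 15 min with compounds at room temperature; reaction started with fluorescent substrate, 50 nM final. Fluorescence read kinetically at 0 and 10 min; buffer-only wells as negative control.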
# POLH inh: DNA polymerase eta (human) inhibition. Potency, µM (highest dose often 114 µM), without a hit: top-dose activity change, negative = inhibition, most hits filed as inhibitors. recombinant Pol eta, fluorescent DNA replication assay. Q9Y253. actives 1.2% (n = 390,000); further: potency means the concentration at half of the fitted maximal effect; on the % scale 0 is the no-effect control and ±100 the full control effect
#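 Pol eta (10 nM) was preincubated with compounds for 15 min at room temperature, after which fluorescent replication substrate (50 nM final) was added to start the reaction. Fluorescence was read kinetically at 0 and 10 min.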
# Pol beta inh-1: blocks human DNA polymerase beta activity; Pol beta primer extension/strand displacement, fluorescence kinetic; Potency, µM (top dose mostly 114 µM), inactives show top-dose activity change, negative = inhibition, most hits filed as inhibitors; AID 485314; P06746; actives 1.3% (n = 340,000); further: potency means the concentration at half of the fitted maximal effect; on the % scale 0 is the no-effect control and ±100 the full control effect
#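 Reaction started by 50 nM substrate onto compound-treated Pol beta (10 nM, 15 min preincubation, room temperature); plates read at 0 min and 10 min. Normalized concentration-effect data fitted by four-parameter Hill equation.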
# Pol beta inh-2: Validate hits inhibiting human DNA polymerase beta | shares compounds with Pol beta inh-1 | Pol beta primer extension/strand displacement, fluorescence kinetic | Potency, µM, actives largely listed as inhibitors | actives 87% (n = 250) | AID 540280; calls by dose curve; further: potency means the concentration at half of the fitted maximal effect
# Klenow counter: Klenow polymerase inhibition, pol beta selectivity check; shares compounds with Pol beta inh-1; Klenow exo- polymerase counter-screen, fluorescent DNA substrate; activity change, negative = inhibition, % at 57.1 µM; 250 tested, under 10 active; AID 540300
# HIV RT inh: inhibits HIV-1 reverse transcriptase in counter-screen; shares compounds with Pol beta inh-1; HIV-1 RT polymerase activity, counter-screen; activity % (negative = inhibition, positive = activation), % at 57.1 µM; 250 tested, under 10 active
# BAZ2B inh: confirmation of human BAZ2B bromodomain inhibitors | actives 100% (n = 25) | Potency, µM, actives largely listed as inhibitors | shares compounds with Pol kappa inh | AlphaScreen BAZ2B / biotin-H3K14Ac peptide displacement; calls by dose curve
# BAZ2B bead ctr: interferes with AlphaScreen signal in BAZ2B counterscreen. shares compounds with Pol kappa inh. AlphaScreen biotin-His6 peptide bead counterscreen, signal decrease. Potency, µM (titrated, usually from 57.1 µM), without a hit: top-dose activity change, negative = inhibition, hits mostly inhibitors. 25 tested, under 10 active. AID 588859;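 active means clear concentration-dependent signal drop in the bead assay lacking the target, so a primary-screen artifact; inconclusive means weak, partial or single-dose response; inactive means no response, so a real primary hit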
# TbPGK inh: validation of Trypanosoma brucei phosphoglycerate kinase inhibitors; shares compounds with Pol kappa inh; TbPGK coupled GAPDH assay, Kinase-Glo luminescence; Potency, µM (series often up to 57.5 µM), for inactives: top-dose activity change, negative = inhibition, usual class: inhibitors; actives 79% (n = 500); further: potency means the concentration at half of the fitted maximal effect; on the % scale 0 is the no-effect control and ±100 the full control effect; nearly all actives have a fitted effect of over 65% in size
# * hit, by the source's call; u = inconclusive; x = no result given; [ ] = another dose, or the depositor's remark. This is a sample that favours compounds with a hit; in the whole collection about 2.4% have one here. Unless noted, the call rests on the fitted dose curve; in most records, active means well fitted curve in the direction sought with a large enough effect; inconclusive means small, poorly fitted or top-dose-only effect, or another doubt; inactive means no such curve, though single readings can be large; an effect the other way counts as inactive or inconclusive.
SMILES,FEN1 inh,WRN helicase inh,Pol kappa inh,Pol iota inh,POLH inh,Pol beta inh-1,others
O=C1NC(=S)NC(=O)C1=Cc1ccc(OCc2ccccc2)cc1,5.5%,35.5µM*,-8.0%,47.1%,-10.2%,x,
COC[C@H]([C@@H](O)[C@@H](O)C(=O)NCC[C@@H](C)c1nc(/C=C/C[C@H]2OC3(C[C@H](O)[C@H]2C)OC([C@@H](C[C@@H](O)[C@@H](C)[C@@H](O)[C@@H](C)/C=C(C)/C(C)=C/C=C/C(C)=C\C#N)OC)[C@@H](OP(=O)(O)O)C3(C)C)co1)N(C)C (stereo not given in full),x,x,7.6%[19.4 µM],x,x,x,
C=C1C(=O)O[C@@H]2C[C@@H](C)[C@H]3C=CC(=O)[C@]3(O)C[C@@H]12,13.9%,-23.9%,-26.0%,u,31.6µM*,-0.8%,
NC(Cn1ccc(=O)[nH]c1=O)C(=O)O (stereo not given),x,x,x,-3.0%[58.9 µM],-4.6%[57.1 µM],19.2%[57.1 µM],
COc1ccc(OC)c(NC(=O)Cn2cc(C(=O)c3ccccc3)c3ccccc32)c1,-15.6%,x,-25.8%,4.1%,-20.9%,0.7%,
CCN(CC)P(=O)(NC(=O)C(Cl)(Cl)Cl)N(CC)CC.[Cl-].[Cl-].[Cl-].[Nd+3],u,u,79.4µM*,u,u,u,TbPGK inh=u
COc1ccc(C=C2C(=O)NC(=S)NC2=O)cc1,-4.1%,50.1µM*,-9.8%,-2.7%,-4.2%,x,
Cc1ccc(C[N+](C)(C)C)o1,x,x,0.9%[19.4 µM],x,x,x,
CCN(CC)C(=O)c1ccc2c(c1)C1C=CCC1C(C(=O)O)N2 (stereo not given),u,44.7µM*,u,12.6µM*,3.98µM*,35.5µM*,TbPGK inh=u
C=C(C)C(=O)Nc1cccc(C2=NOC3(C2)C[C@H](C(N)=O)N(C(=O)CC)C3)c1 (stereo not given in full),-6.1%,-5.6%,79.4µM*,u,11.2µM*,3.55µM*,Pol beta inh-2=8.91*;Klenow counter=-16.7;HIV RT inh=1.0;BAZ2B inh=7.08*;BAZ2B bead ctr=-2.9%
CN1C(=O)NC(=O)/C(=C\c2ccc([N+](=O)[O-])o2)C1=O,15.8µM*,25.1µM*,14.1µM*,2.51µM*,2.24µM*,100µM*,TbPGK inh=1.83µM*
CCN1C(=O)NC(=O)/C(=C\c2cn(CC(=O)O)c3ccccc23)C1=O,x,x,x,x,x,29.6%,
Cc1c(N=Cc2c(O)n(Cc3ccccc3)c(=O)[nH]c2=O)c(=O)n(-c2ccccc2)n1C,7.4%,-18.8%[57.1 µM],4.4%,64.5%,-18.8%,-5.3%,
C=C1C(=O)OC2CC3(C)OC3CCC(C)=CC(OC(C)=O)C12 (stereo not given),0.9%,-2.8%,-1.7%,4.9%,-13.6%,x,

# Screening data deposited in PubChem by National Center for Advancing Translational Sciences (NCATS).
